We go through eight compounds from PubChem BioAssay (NCI).

A short description of assay [1]: NCI Yeast Anticancer Drug Screen. Data for the rad50 strain (AID 155).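 Also: 0% = growth of vehicle-only cultures of the same strain.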 Conditions: S. cerevisiae rad50 strain growth inhibition; at 50.0 µM; active compounds read high. In a few lines: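 Readout: growth inhibition relative to vehicle-treated cultures. Compound exposure was carried out in a genetically defined yeast strain deficient in DNA damage repair.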
The nature of assay [2]: NCI Yeast Anticancer Drug Screen. Data for the mec2-1 strain (AID 157). To be noted: S. cerevisiae mec2-1 strain, at 50.0 µM, active compounds read high. In a few lines:
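Readout is yeast growth inhibition, normalised to vehicle-treated controls, in the mec2-1 strain exposed to compound.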

A short description of assay [3]: NCI Yeast Anticancer Drug Screen. Data for the sgs1 mgt1 strain (AID 161).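 Also: 0% = growth of cultures given vehicle only.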 To be noted: S. cerevisiae sgs1 mgt1 strain, at 50.0 µM, active compounds read high. In a few lines: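 Compounds are added to genetically altered yeast, and growth is compared with cultures given vehicle alone to give percent inhibition.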
Assay [4] can be described thus: NCI Yeast Anticancer Drug Screen. Data for the cln2 rad14 strain (AID 165).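 Also: 0% = growth equal to vehicle treated cultures.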 To be noted: S. cerevisiae cln2 rad14 strain, at 50.0 µM, active compounds read high. In a few lines:
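Relative to vehicle controls, growth inhibition of compound-treated cln2 rad14 yeast was recorded.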

Assay [5] is described as follows: NCI Yeast Anticancer Drug Screen. Data for the bub3 strain (AID 167). Conditions: S. cerevisiae bub3 mutant strain, at 50.0 µM, active compounds read high. In a few lines: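 Readout: yeast growth inhibition, expressed relative to vehicle-only wells. The test organism is a mutant strain from a panel with lesions in DNA repair or checkpoint genes.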
Assay [6] can be described thus: NCI Yeast Anticancer Drug Screen. Data for the mlh1 rad18 strain (AID 175). Conditions: S. cerevisiae mlh1 rad18 strain growth inhibition; at 50.0 µM; active compounds read high. Put shortly:
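Test agents were incubated with a yeast strain of defined genotype (DNA damage repair defect). Inhibition of growth was derived by comparison with vehicle-exposed cultures.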

Compounds without any hit were thinned out: in the full panel of roughly 79,000, 15% have a hit. A number with no mark means an inactive call. Active and inactive are the calls of the source. Rule as the data show it: active = growth inhibition above about 70%; inactive = the rest.

Turning to `CC1C2(C)OC(=N)C(C#N)(C(c3cccc([N+](=O)[O-])c3)O2)C1(C#N)C#N` (stereo unspecified), the growth inhibition was 8.15% in assay [1]; 1.55% in assay [2]; -13.6% in assay [3]; 0.15% in assay [4]; -10.4% in assay [5]; -9.1% in assay [6].

`CC1(C)C2CCC1(CS(=O)(=O)O)C(=O)C2` (stereo unspecified): the growth inhibition in assay [1] was -14%; in assay [2] it was -6.6%; in assay [3], -12.4%; in assay [4] it was -58.4%; in assay [5], -4.65%; in assay [6] it was -1.2%.

`Cc1cc2nn(C3CCCO3)nc2cc1C` (stereo unspecified): the growth inhibition in assay [1] was -10.6%; in assay [2], -23.5%; in assay [3] it was -21.8%; in assay [4], -15.3%; in assay [5], -3.8%; in assay [6], -36.4%.

Turning to `Cc1ccc2c(sc(-c3ccc4c(c3)sc(-c3ccc5c(c3)sc(-c3ccc(N(C)C)cc3)[n+]5C)[n+]4C)[n+]2C)c1S(=O)(=O)O` (tested in a mixture with another compound), the growth inhibition in assay [1] was 27.7%; in assay [2] it was 22.3%; in assay [3], 46.4%; in assay [4], 40.1%; in assay [6], 70.4% (active).

As to `COc1ccc(OC)c(N(CN2C(=O)CCC2C(=O)O)C(C)=O)c1` (stereo unspecified), the growth inhibition in assay [1] was 10.2%; in assay [2], 10.2%; in assay [3] it was -13.3%; in assay [4] it was 1.05%; in assay [6], -23.3%.

With `CC(C)=CCc1c(OC(=O)c2c(C)cc(O)cc2O)cc(CO)c(CO)c1O`, the growth inhibition in assay [1] is 5.1%; in assay [2] it was 11.4%; in assay [3], 30.4%; in assay [4] it was 5.95%; in assay [5], 8.65%; in assay [6], -54.9%.

Consider `COc1cc2c(cc1-c1coc3cc(O)ccc3c1=O)OCO2`, for which the growth inhibition in assay [1] was -12.6%; in assay [2] it was -24.3%; in assay [3], -15.6%; in assay [4], 11.2%; in assay [5], -14.3%; in assay [6], -42.6%.

In the case of `CCC/C(Cl)=N/OC(=O)Nc1cccc(F)c1`, the growth inhibition is -2.75% in assay [1]; -6.9% in assay [2]; 90.8% (active) in assay [3]; 16.6% in assay [4]; 45% in assay [5]; 41.5% in assay [6].
